# Source: ChEMBL document CHEMBL3988442, “University of Dundee, Small-Polar-MMV Screening Library” (2021)
# The whole screen tested about 66,000 compounds, of which about 960 (1.5%) showed an effect of 50% or more. The full list was thinned out, with strong results kept by preference.
# Tested on: Trypanosoma brucei
# Assay: Trypanosoma brucei 72 hour study
# Type: functional, organism-based
# Set-up: scale not given: in the data most compounds retested in dose-response had high values
compound,measurement,setting,value
Cc1nc(C(=O)NC2CCN(CCOc3ccc(Br)cc3)CC2)cs1,Percent Effect,"30.3 µM, […]",34.31%
Cc1ncc(C(=O)NC2CCN(CCOc3ccc(Br)cc3)CC2)s1,Percent Effect,"30.3 µM, […]",9.7%
CN(C)CC1CN(C(=O)Cc2ccccc2)Cc2nccn2C1.O=C(O)C(F)(F)F (centres undefined),Percent Effect,"30 µM, 30.03 µM",-30.18%
CC(=O)N1CCC2(CCN(C(=O)c3ccc(Cl)c(C(F)(F)F)c3)C2)C1 (centres undefined),Percent Effect,"30 µM, 30.03 µM",28.83%
NC(=O)C1CCN(Cc2cccc(NC(=O)c3ccsc3)c2)CC1,Percent Effect,"30 µM, 30.03 µM",50.19%
NC(=O)C1CCCN1Cc1cccc(NC(=O)c2cc(Cl)cc(Cl)c2)c1 (centres undefined),Percent Effect,"30 µM, 30.03 µM",26.87%
NC(=O)C1CCCN1Cc1cccc(NC(=O)c2ccsc2)c1 (centres undefined),Percent Effect,"30 µM, 30.03 µM",12.83%
O=C(c1cc(C2CCCCN2CCO)n[nH]1)N1CCOCC1.O=CO (centres undefined),Percent Effect,"30.3 µM, […]",-18.9%
CC(C)c1cc(C(=O)N2CCc3nc(C4CCCN4)ncc3C2)cs1.Cl (centres undefined),Percent Effect,"30.3 µM, […]",-27.95%
CCN(CC)Cc1ccc(C(=O)N2CCCC2c2cnn(C)c2)o1 (centres undefined),Percent Effect,10 µM,2.271%
CN(CC(=O)Nc1ccccc1C(=O)NC1CC1)Cc1ccccc1Cl,Percent Effect,"30 µM, 30.03 µM",-3.79%
CCOC(=O)c1ccccc1NC(=O)CN(C)Cc1ccccc1Cl.O=C(O)C(=O)O,Percent Effect,"30 µM, 30.03 µM",103.8%
CCOc1ccccc1NC(=O)CN(C)Cc1ccccc1Cl,Percent Effect,"30 µM, 30.03 µM",104.4%
CCOc1cccc(CNc2ccccc2Cl)c1O,Percent Effect,"30 µM, 30.03 µM",-19.48%
CCOc1ccccc1NC(=O)NCc1ccoc1,Percent Effect,"30 µM, 30.03 µM",-38.02%
CNC(=O)CN(C)Cc1ccc(F)cc1Cl,Percent Effect,"30 µM, 30.03 µM",-10.17%
O=C(NCCc1cccs1)[C@H]1CO[C@H]2CCN(CC3CC3)C[C@H]2C1.O=C(O)C(F)(F)F,Percent Effect,"30.3 µM, […]",-52.96%
CN(CC(=O)c1ccc2[nH]c(=O)[nH]c2c1)Cc1ccc2c(c1)OCO2,Percent Effect,"30.3 µM, […]",2.207%
CCOCC(O)CN1CCN(C(=O)c2ccc(N(C)C)nn2)CC1 (centres undefined),Percent Effect,"30.3 µM, […]",-26.53%
same,Percent Effect,"10 mM, 10 mM as filed; unlikely as a test dose",-123.6%
Cc1noc(NC(=O)c2ccc(Br)cc2)n1,Percent Effect,"30 µM, 30.03 µM",95.54%
Cc1noc(NC(=O)c2ccccc2)n1,Percent Effect,"30.3 µM, […]",22.26%
COc1cc(C(=O)Nc2nc(C)no2)ccc1OC(F)F,Percent Effect,10 µM,-60.85%
COc1cc(C(=O)Nc2nc(C)no2)ccc1C,Percent Effect,"30 µM, 30.03 µM",38.15%
Cc1noc(NC(=O)c2ccc(C#N)cc2)n1,Percent Effect,"30.3 µM, […]",-1.812%
Cc1ccc(C(=O)Nc2nc(C)no2)cc1,Percent Effect,"30.3 µM, […]",24.35%
Cc1noc(NC(=O)c2ccc(OC(F)(F)F)cc2)n1,Percent Effect,"30 µM, 30.03 µM",107.1%
Cc1noc(NC(=O)c2ccc(C)c(F)c2)n1,Percent Effect,"30 µM, 30.03 µM",65.47%
COc1cc(C(=O)Nc2nc(C)no2)cc(OC)c1Br,Percent Effect,10 µM,-27.84%
Cc1noc(NC(=O)CCNC(=O)c2ccc(Br)cc2)n1,Percent Effect,"30.3 µM, […]",-27.06%
Cc1noc(NC(=O)c2ccc(F)cc2)n1,Percent Effect,"30.3 µM, […]",23.19%
Cc1noc(NC(=O)c2cccc(Br)c2)n1,Percent Effect,"30.3 µM, […]",69.68%
CN1CCc2c(C#N)c(NCCCN3CCOCC3)n3cnnc3c2C1.Cl.Cl,Percent Effect,"30 µM, 30.03 µM",29.08%
CCOc1ccccc1CN1CCc2nc3ccsc3c(=O)n2CC1.Cl,Percent Effect,"30.3 µM, […]",-5.491%
CCOC1COC2(CCN(Cc3ccc(C)c(C)c3)CC2)C1.O=C(O)C(F)(F)F (centres undefined),Percent Effect,"30.3 µM, […]",17.79%
COc1ccc(NS(=O)(=O)c2cnc(NC(C)=O)s2)cc1,Percent Effect,"30.3 µM, […]",-9.359%
CN(Cc1cccnc1)[C@@H]1CN(Cc2cnn(C)c2)[C@@H]2CCCO[C@H]12.O=C(O)C(F)(F)F.O=C(O)C(F)(F)F.O=C(O)C(F)(F)F.O=C(O)C(F)(F)F,Percent Effect,"30.3 µM, […]",-6.057%
O=C(Nc1cccnc1)C1=NN(c2ccccc2)C(=O)CN1,Percent Effect,10 µM,-65.06%
N#Cc1ccc(CNC(=O)C2=NN(c3ccccc3)C(=O)CN2)cc1,Percent Effect,"30 µM, 30.03 µM",-22.79%
O=C(NCc1cccnc1)C1=NN(c2ccccc2)C(=O)CN1,Percent Effect,"30 µM, 30.03 µM",71.31%
CC(C)(C)CN1CCN(CC2CC2)C(CCO)C1 (centres undefined),Percent Effect,"30 µM, 30.03 µM",-40.11%
O=C(Nc1ccccn1)C1(n2cnnn2)CCCCC1,Percent Effect,"30 µM, 30.03 µM",-28.83%
O=C(O)C(F)(F)F.O=C1N(Cc2ccncc2)CCC12CCCN(c1ncc(F)cn1)C2 (centres undefined),Percent Effect,"30.3 µM, […]",-38.62%
Cc1nc(C2(O)CCCNCC2)sc1CCOc1ccc(F)cc1.Cl (centres undefined),Percent Effect,"30.3 µM, […]",73.77%
CCOC(=O)[C@]12CCCN(Cc3ccco3)C[C@H]1CN(S(C)(=O)=O)C2.O=C(O)C(F)(F)F,Percent Effect,"30.3 µM, […]",4.884%
CNc1cccc(CC2COCCN(C(=O)c3cccnc3)C2)n1 (centres undefined),Percent Effect,"30.3 µM, […]",5.622%
Cc1ccc(-n2cc(CN3CCOCC3)c(-c3cccc(C)c3)n2)cc1,Percent Effect,"30.3 µM, […]",3.807%
O=C(Nc1ccccc1)c1ccc2c(c1)C1(CCCCC1)CN2.O=C(O)C(F)(F)F,Percent Effect,"30.3 µM, […]",97.07%
CCOc1cc2c(cc1CNC(Cc1cccs1)c1nccs1)OCO2.Cl (centres undefined),Percent Effect,"30.3 µM, […]",-21.18%
